Screening results as filed in PubChem.
NPC1 prom act – activates the NPC1 promoter; Huh7 NPC1 promoter luciferase reporter, 24 h; Potency, µM (series often up to 9.22 µM), inactives show at the top dose activation, most hits filed as activators; actives 2.4% (n = 320,000); AID 485313; also: % of control where 0% means no effect; nearly all actives have a fitted effect of over 60% in size
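Cells: Huh7 expressing luciferase under the NPC1 promoter, 1500/well. Seeded 2 h, compound added, incubated 24 h at 37 °C. Luciferase reagent, 10 min ambient, then luminescence.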
SMN2 splice enh – SMN2 splice variant enhancement; HEK293 SMN2-luciferase splicing reporter, luminescence, 30-36 h; Potency, µM (doses to about 46.1 µM), without a hit: at the top dose activity change, positive = activation, hits mostly activators; actives 2.8% (n = 210,000); also: % of control where 0% means no effect; nearly all actives have a fitted effect of over 55% in size
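HEK293 cells carry an SMN2 minigene-luciferase reporter in which exon 7 inclusion puts luciferase in frame. Cells were seeded at 2000 cells/well, attached for 10-12 hours, then exposed to compounds for 30-36 hours at 37C before ONE-Glo luminescence.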
Rab9 prom act – activators of Rab9 promoter. Huh7 Rab9 promoter-luciferase reporter, luminescence, 24 h. Potency, µM (series often up to 9.22 µM), for the others: at the highest dose activation, negative = inhibition, actives largely listed as activators. actives 2.8% (n = 320,000); also: % of control where 0% means no effect; nearly all actives have a fitted effect of over 60% in size
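Luminescence read-out: Huh7 cells stably expressing Rab9-luciferase, treated 24 h with compound at 37 °C, then lysed with luciferase reagent for 10 min at ambient before reading.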
FLuc modulator – inhibits or activates purified firefly luciferase, miR-21 counter-screen. P08659. purified FLuc, Km substrates, luminescence inhibition. Potency, µM (top dose mostly 57.5 µM), for the others: at the highest dose activity change, negative = inhibition, most hits filed as inhibitors. actives 6.9% (n = 360,000). AID 588342;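 also: plate controls were vehicle for no effect and reference inhibitor for full effect; nearly all actives have a fitted effect of over 55% in size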
Target sequence (P08659 whole entry, looked up): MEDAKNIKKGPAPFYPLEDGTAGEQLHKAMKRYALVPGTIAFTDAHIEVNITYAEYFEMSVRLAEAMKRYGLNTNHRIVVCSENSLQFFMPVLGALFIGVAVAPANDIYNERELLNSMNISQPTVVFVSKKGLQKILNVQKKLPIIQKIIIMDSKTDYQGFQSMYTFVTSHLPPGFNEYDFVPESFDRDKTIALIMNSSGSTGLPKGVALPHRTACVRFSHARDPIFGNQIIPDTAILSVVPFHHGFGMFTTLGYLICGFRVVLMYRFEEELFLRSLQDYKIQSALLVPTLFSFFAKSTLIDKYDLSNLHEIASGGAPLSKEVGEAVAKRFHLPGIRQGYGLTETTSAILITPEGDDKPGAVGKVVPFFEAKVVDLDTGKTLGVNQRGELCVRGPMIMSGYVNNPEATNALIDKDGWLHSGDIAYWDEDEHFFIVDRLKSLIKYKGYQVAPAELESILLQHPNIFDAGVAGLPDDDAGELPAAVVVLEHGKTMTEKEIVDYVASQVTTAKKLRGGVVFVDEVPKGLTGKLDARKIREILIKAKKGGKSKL
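Biochemical qHTS of compounds, final roughly 60 µM downward over six points, against 10 nM purified firefly luciferase using Km concentrations of substrates (10 uM D-luciferin, 10 uM ATP) in Tris acetate pH 7.5 buffer; luminescence output.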
ELG1 genotoxic – inducers of genotoxicity in HEK293T ELG1-luciferase cells. HEK293T ELG1-luciferase reporter, luminescence, 16 h. Potency, µM (titrated, usually from 46 µM), for inactives: top-dose activity change, positive = activation, hits mostly activators. actives 1.3% (n = 330,000); also: % of control where 0% means no effect; nearly all actives have a fitted effect of over 60% in size
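Step 1: seed 2,000 HEK293T ELG1-luciferase cells per well. Step 2: add compound or DMSO, incubate 16 hr at 37 °C. Step 3: ONE-Glo, 30 min at room temperature, read luminescence.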
* marks the source's active call; other numbers are inactive results; ? = inconclusive; nt = no result shown; [ ] = another dose, or the depositor's remark. Only some compounds are listed: those with a hit (about 7.5% of all), similar ones and a draw of the others. Calls follow the shape of the dose curve; as a rule, active = well fitted curve in the direction sought with a large enough effect; inconclusive = small, poorly fitted or top-dose-only effect, or another doubt; inactive = no such curve, though single readings can be large; an effect the other way counts as inactive or inconclusive. Potency is read from the fitted curve at half-maximal effect.

SMILES | NPC1 prom act | SMN2 splice enh | Rab9 prom act | FLuc modulator | ELG1 genotoxic
CC1c2[nH]c3ccccc3c2C[C@H]2C(=O)N(CCCN(C)C)CC(=O)N12 (some centres undefined) | -1.7% | nt | 1.2% | 0.7% | 0.2%
Cc1ccc(Cn2ccc(NC(=O)c3noc4c3CCCC4)n2)cc1 | ? | 2.7% | ? | ? | 20.6µM*
Cc1ccc2cc3c(N)c(C(=O)N4CCOCC4)sc3nc2c1 | 0.316µM* | nt | 3.98µM* | 2.39µM* | 1.16µM*
C/C(=N/O)c1ccc2cc(Br)c3ccccc3c2c1 | nt | -9.8%[9.22 µM] | nt | nt | nt
COc1c(Cl)cccc1-c1cn2ccc(C)cc2n1 | 1.26µM* | nt | 0.562µM* | 0.675µM* | ?
CCC1CCCCN1CCCNC(=O)c1ccc(CS(=O)(=O)c2ccc(Br)cc2)o1 (centres undefined) | -5.8% | nt | 0.8% | 3.6% | -3.1%
Nn1c(Cc2ccccc2)nc2cc(Cl)ccc2c1=O | -3.2% | nt | -0.6% | -0.1% | -2.1%
Cc1cccc(NC(=O)c2ccc3c(=O)n4c(nc3c2)CCCCC4)n1 | 1.26µM* | nt | 0.501µM* | 4.78µM* | ?
O=C(COc1ccccc1)NNC1=NS(=O)(=O)c2ccccc21 | -1.6% | -4.5% | 16.8% | 23.9µM* | 4.0%
COC(=O)c1c(-c2ccccc2)c[nH]c1C | 3.4% | nt | -0.6% | 26.9µM* | 10.8%
CCC1OC(=O)CC(O)C(C)[C@@H](O[C@@H]2OC(C)[C@H](O[C@@H]3C[C@@](C)(O)C(O)C(C)O3)C(N(C)C)C2O)[C@H](CC=O)CC(C)C(=O)/C=C/C(C)=C/[C@@H]1COC1OC(C)C(O)C(OC)[C@@H]1OC (some centres undefined) | nt | -1.3% | nt | nt | nt
O=C(COc1ccccc1Br)NC(=O)NC1CCCC1 | 27.1% | nt | 2.82µM* | 12µM* | ?
CCn1c(C)cc(C(=O)CSc2nnnn2C2CCCC2)c1C | 0.708µM* | nt | 0.708µM* | 1.9µM* | ?
Cc1ccccc1C(=O)Nc1nnc(SCC(=O)NC2CC2)s1 | 2.51µM* | nt | 2.24µM* | 8.49µM* | ?
Cc1ccccc1C(=O)Oc1ccc(-c2csnn2)cc1 | -0.2% | nt | -0.8% | 12µM* | ?
CC(C)(C)c1ccc(Oc2ccc(NC(=O)c3ccccc3C(=O)O)cn2)cc1 | -0.7% | nt | -1.3% | 19µM* | -6.4%
CC(=O)N1CCc2cc(S(=O)(=O)NCCC(=O)Nc3cc(C)cc(C)c3)ccc21 | -0.1% | -5.2% | -10.6% | -1.3% | 4.3%
O=C(N/N=C/c1cc2c(cc1Br)OCO2)c1ccccn1 | 2.51µM* | nt | 1.26µM* | 2.69µM* | ?
O=C(O)C1CCN(C(=O)COc2ccc3c4c(c(=O)oc3c2)CCCC4)CC1 | -0.5% | nt | -6.7% | -21.1% | 1.8%
COc1cc(/C=C(/C(=O)c2cccs2)c2nc3ccccc3[nH]2)cc(OC)c1O | 13.4% | -76.8% | 14.2% | 2.39µM* | -20.5%
CC(C)CSc1nnc2c(n1)[nH]c1ccccc12 | 3.55µM* | 2.24µM* | 0.708µM* | 0.675µM* | 0.651µM*
COc1cccc(CCNC(=O)c2ccc(OC)c(OC3CCN(C(C)C)CC3)c2)c1 | -1.5% | nt | -3.2% | -0.1% | -3.1%
Cc1ccc(OCc2ccc(C(=O)Nc3nccs3)o2)cc1 | 25.8% | 9.8% | 15.9% | 16.9µM* | 3.1%
O=C(Nc1cccc(Cl)c1)c1cnn2cccnc12 | ? | 10µM* | 2µM* | 7.57µM* | ?
O=C(Nc1ccc2oc(-c3ccccc3)nc2c1)c1ccc2ccccc2c1 | nt | -9.0% | nt | 2.8% | nt
SMILES | NPC1 prom act | SMN2 splice enh | Rab9 prom act | FLuc modulator | ELG1 genotoxic
O=C(NCc1ccco1)c1cccc(F)c1 | nt | -15.9% | nt | 2.7% | nt
CCCCN(CC)Cc1ccc(CNS(=O)(=O)c2cc3c(cc2Cl)NC(=O)CO3)o1 | nt | nt | nt | -4.8% | nt
CCOc1ccccc1NC(=O)Nc1ccc2c(c1)CCC2 | ? | nt | ? | 6.75µM* | ?
CCc1cccc(NC(=O)CSc2nc3ccsc3c(=O)n2CC)c1 | nt | -43.9% | nt | -16.2% | nt
Cc1ccc(S(=O)(=O)N2CCN(c3ccccc3)CC2)cc1C(N)=O | 1.3% | -18.7% | 0.8% | 0.9% | -4.2%
COc1ccc(C(=O)CN2Cc3ccccc3C2=N)cc1 | 3.98µM* | nt | 2.51µM* | 10.7µM* | 2.59µM*
Cc1ccc(C)c2sc(NC(=O)c3ccc(S(=O)(=O)N4CCC(C)CC4)cc3)nc12 | nt | nt | nt | -15.5% | nt
OCCC1CN(Cc2cccc3c2OCO3)CCN1C1CCCC1 (centres undefined) | -6.3% | -16.5% | -1.2% | -1.3% | -3.4%
COc1cc(OC)cc(C(=O)NNC(=O)CCNC(=O)c2ccc(Br)cc2)c1 | nt | nt | nt | nt | 0.1%
CCCc1ccc(OC(=O)c2cccs2)cc1 | 1.6% | -4.6% | -2.2% | 6.01µM* | 11.5%
CCCCC/C=C\C[C@@H](O)/C=C/C=C/C=C/[C@@H](O)CCCC(=O)O | nt | 11.1% | nt | nt | nt
Cc1nc2cc(Nc3nnc(-c4ccccc4)c4ccccc34)ccc2n1C | 3.55µM* | nt | ? | 0.675µM* | ?
Cc1ccccc1NC(=O)Nc1ccccc1C(N)=O | -0.5% | nt | -1.9% | -11.7% | 7.2%
Cc1ccc(S(=O)(=O)N2CCCCC2)cc1C(=O)N(CCc1ccccc1)Cc1ccccc1 | 0.6% | nt | -2.9% | 5.3% | -4.5%
CCCCc1nnc(NC(=O)C2=COCCO2)s1 | 2.51µM* | nt | 4.47µM* | 16.9µM* | 14.6µM*
S=C(Nc1cccc(Cl)c1)NC1CCCCC1 | 1.9% | 2.9% | 3.6% | ? | -1.5%
